Drawing on PubChem BioAssay AID618 (Sanford-Burnham Center for Chemical Genomics, 2007), this text covers outcome for 40 compounds.

About 540 (0.62%) of roughly 87,000 compounds were called active. A call without a number means that no potency is given here. No rule for the calls is given here. This excerpt belongs to a sample that is enriched for actives. Potency and affinity values are given separately.

The assay is described as follows: inhibitors of MT1-MMP promoter transcription, cell-based, luciferase reporter, luminescence (AID 618).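 Also: actives suppress MT1-MMP promoter-driven transcription so potencies describe inhibitors.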 As to conditions: MT1-MMP promoter luciferase reporter cells. (In a reporter assay the amount or activity of a reporter protein is the signal.)
With `COC(=O)C[C@]1(C(=O)OC)CN(C#N)N(c2ccc(Cl)cc2)C12c1ccccc1-c1ccccc12`, the outcome was active.
For `CN(C)CCN=Cc1c(O)n(-c2cccc3ccccc23)c(=O)[nH]c1=O` the value was “inactive”; for `Nc1ccccc1C(=O)OC1CSC1`, “inactive”.
To `O=C1CN=C(c2ccccc2)c2oc3ccc(Br)cc3c2N1` belongs “inactive”; to `CN(C)CCCN=Cc1c(O)n(CCc2ccc(F)cc2)c(=O)[nH]c1=O`, “inactive”; to `C[C@H]1CCCC(=O)CCC/C=C/c2cc(O)cc(O)c2C(=O)O1`, “inactive”.
For `C[C@H]1CCC/C=C/C2C[C@H](O)CC2[C@H](O)/C=C/C(=O)O1` (stereo not given in full) the value was “active”.
For the compound `CC(C)c1cccc(C(C)C)c1OCCn1ccnc1`, the call was inactive.
As for `c1ccc2c(CNC3CCCCCC3)c[nH]c2c1`, the compound was called inactive.
`Cc1ccc(-n2nc(C)cc2NC(=O)COc2cc(C)cc3oc(=O)c4c(c23)CCC4)cc1`: the outcome was inactive.
For `Cc1ccc(N(C)C(=O)Oc2cccc3cccnc23)cc1` the value was “inactive”; for `COC(=O)C1CN(C#N)N(c2ccc(Cl)cc2)C12c1ccccc1-c1ccccc12` (stereo not given), “active”; for `O=c1[nH]c2ccccc2n1CCCN1CCC(n2c(=O)[nH]c3cc(Cl)ccc32)CC1`, “inactive”.
To `Cc1nc2c(=O)n(C)c(=O)nc-2n(C)n1` belongs “active”; to `CCCN1[C@@H]2C[C@@H](O)CC[C@@H]2C[C@H]1C(=O)OC`, “inactive”.
For the compound `CCOc1cc(-c2nc3c(C)cccn3c2NCC2CCCO2)ccc1O` (stereo not given), the compound was called inactive.
For `O=C1CC(N2CCC(n3c(=O)[nH]c4ccccc43)CC2)C(=O)N1c1ccc(F)cc1` (stereo not given) the value was “inactive”.
Consider `Nc1ccccc1C(=O)OCCOc1ccccc1`, for which the call was active.
For `CC12CN3CC(C)(CN(C1)P3(=O)Oc1ccccc1)C2=O` (stereo not given) the value was “inactive”.
Take `CCCCCCOC(=O)c1ccccc1N`: the outcome was inactive.
With `CCC(C)OC(=O)c1c(N)n(Cc2cccs2)c2nc3ccccc3nc12` (stereo not given), the outcome was inactive.
With `COc1ccc(Nc2ncc(C(=O)N3CCC4(CC3)OCCO4)c3ccccc23)cc1`, the outcome was inactive.
To `CCCCn1c(O)c(C=NC2CC3CCC2(C)C3(C)C)c(=O)[nH]c1=O` (stereo not given) belongs “inactive”; to `CCN1CCN(C(=O)COc2cc(=O)n(CC)c3ccccc23)CC1`, “inactive”.
For `CCC/C=C(\CCC)C(NP(=O)(c1ccccc1)c1ccccc1)c1ccccc1` (stereo not given) the value was “inactive”.
To `CCCCOP(=O)(CN1CCOCC1)OCCCC` belongs “inactive”.
Consider `C[C@H]1CCC[C@@H](O)CCC/C=C/c2cc(O)cc(O)c2C(=O)O1`, for which the outcome was inactive.
To `COc1cccc(OC)c1C1=NCC(=O)Nc2c1oc1ccc(Br)cc21` belongs “active”; to `CCCCn1c(O)c(C(C)=Nc2c(C)n(C)n(-c3ccccc3)c2=O)c(=O)[nH]c1=O`, “inactive”; to `COC(=O)[C@@H]1[C@@H](C(=O)OC)C2(c3ccccc3-c3ccccc32)N(c2ccc(Cl)cc2)N1C#N`, “inactive”.
Take `CCn1c(=O)cc(OCC(=O)N2CCN(Cc3ccc4c(c3)OCO4)CC2)c2ccccc21`: the result was inactive.
For `Cn1c(O)c(C=NCc2cccs2)c(=O)n(C)c1=O` the value was “inactive”; for `CN1CCN(C(=O)COc2ccc(-c3nc4ccccc4s3)cc2)CC1`, “active”.
To `CC(C)CCC1(CCc2ccncc2)C(=O)NC(=O)NC1=O` belongs “inactive”.
Consider `Cc1ccc(C2(O)CC(C)N(C)CC2C)cc1` (stereo not given), for which the compound was called inactive.
For `CN1CCN(C(=O)COc2ccc(S(=O)(=O)N(C)Cc3ccccc3)cc2)CC1` the value was “inactive”; for `COc1cccc(OCC(=O)N2CCN(C)CC2)c1`, “inactive”; for `O=c1[nH]c2ccccc2n1C1CCN(CCCC(c2ccc(F)cc2)c2ccc(F)cc2)CC1`, “active”.
To `CCOC(=O)C1=C(N)Oc2ccccc2C12C(=O)N(CC(=O)OC)C(CC(=O)OC)=C2C(=O)OC` (stereo not given) belongs “inactive”; to `CCOC(=O)CC1=C(C(=O)OCC)C2(C(=O)N1CC(=O)OC)C(C#N)=C(N)Oc1ccccc12` (stereo not given), “inactive”.
